About 7,900 targets were measured; listed, in parts, are those with a hit and a random draw of the rest. About 0.6% of all pairs of compound and target were hits.
Columns and labels:
Assay in all cases: log2 fold change, soluble protein after heating vs DMSO (PISA); higher = thermal stabilisation; K562 cells, 10 uM, 30 min; active = over 0.2 and 3.5 SD of the protein, either way, in both replicates (recomputed)
[1] = compound: C1=CC=C(C=C1)[C@H](COC2=CC3=C(C=C2)NC(=O)N3)NC(=O)C4=CC=CN(C4=O)CC5=CC(=C(C=C5)F)F
Summary of the method: (§1)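 For each measurement, 10 μM compound was applied for 30 min to K562 cells at 2×10^6 cells/mL. Aliquots were heated for 3 min across 48°C-58°C, pooled, and extracted in PBS with 0.5% NP-40 at 4°C; the supernatant after 21,000xg for 90 min was soluble protein. This was quantified by TMTpro 16plex LC-MS/MS with channel sums equalised, and thermal stability was reported relative to control samples from duplicates, on a log2 fold-change scale.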

[2] = compound: CC1=C(SC2=C1C(=N[C@H](C3=NN=C(N32)C)CC(=O)N)C4=CC=C(C=C4)Cl)C
Summary of the method: as §1

[3] = compound: CC1=C2C(=CC=C1)N=C(N(C2=O)C3=CC=CC=C3C)CN4C=NC5=C(N=CN=C54)N
Summary of the method: as §1

[4] = compound: Cc1sc2c(c1C)C(c1ccc(Cl)cc1)=N[C@@H](CC(=O)OC(C)(C)C)c1nnc(C)n1-2
Summary of the method: as §1

[5] = compound: c1ccc([C@@H]2C[C@H]2NC2CCNCC2)cc1
Summary of the method: as §1

Measured: log2 fold change

USP14 (UniProt P54578)
inactive: [1] -0.031 | [2] 0.03 | [3] 0.046 | [4] -0.028 | [5] -0.025

TMEM214 (UniProt Q6NUQ4)
inactive: [1] 0.023 | [2] 0.044 | [3] 0.005 | [4] -0.002 | [5] -0.024

VKORC1 (UniProt Q9BQB6)
inactive: [1] -0.058 | [2] 0.132 | [3] 0.083 | [4] -0.183 | [5] -0.012

VTI1A (UniProt Q96AJ9)
inactive: [1] 0.032 | [2] 0.009 | [3] 0.091 | [4] -0.023 | [5] 0.07

WDHD1 (UniProt O75717)
inactive: [1] -0.014 | [2] 0.085 | [3] 0.121 | [4] 0.002 | [5] 0.015

TMEM8A (UniProt Q9HCN3)
inactive: [1] 0.017 | [2] 0.038 | [3] -0.011 | [4] 0.038 | [5] 0.094

TPR (UniProt P12270)
inactive: [1] 0.053 | [2] 0.014 | [3] 0.001 | [4] 0.083 | [5] 0.043

UFL1 (UniProt O94874)
Chain of UniProt O94874 (O94874 whole entry, looked up): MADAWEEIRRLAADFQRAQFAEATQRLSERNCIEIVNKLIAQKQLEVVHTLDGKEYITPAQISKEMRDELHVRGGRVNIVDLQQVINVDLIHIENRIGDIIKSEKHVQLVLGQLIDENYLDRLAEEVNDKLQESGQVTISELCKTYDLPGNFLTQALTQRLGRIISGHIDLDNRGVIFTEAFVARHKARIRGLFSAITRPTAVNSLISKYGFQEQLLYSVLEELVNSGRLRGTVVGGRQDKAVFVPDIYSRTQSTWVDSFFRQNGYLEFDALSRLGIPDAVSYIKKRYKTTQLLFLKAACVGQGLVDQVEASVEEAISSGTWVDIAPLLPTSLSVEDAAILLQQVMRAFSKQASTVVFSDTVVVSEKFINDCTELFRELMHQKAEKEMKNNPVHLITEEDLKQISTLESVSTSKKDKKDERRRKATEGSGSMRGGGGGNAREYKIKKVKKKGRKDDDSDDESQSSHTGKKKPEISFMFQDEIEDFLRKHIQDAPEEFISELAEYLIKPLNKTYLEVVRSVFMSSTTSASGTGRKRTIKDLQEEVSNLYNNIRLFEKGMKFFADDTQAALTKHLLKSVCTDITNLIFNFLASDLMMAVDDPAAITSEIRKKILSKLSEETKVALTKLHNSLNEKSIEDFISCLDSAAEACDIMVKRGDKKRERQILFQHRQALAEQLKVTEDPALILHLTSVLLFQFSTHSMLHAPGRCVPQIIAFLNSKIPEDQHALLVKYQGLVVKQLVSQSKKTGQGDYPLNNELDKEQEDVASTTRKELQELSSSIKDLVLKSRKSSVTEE
inactive: [1] -0.072 | [2] 0.012 | [3] 0.039 | [4] 0.001 | [5] -0.066

UBE4B isoform 4 (UniProt O95155)
Chain of UniProt O95155 (O95155 whole entry, looked up): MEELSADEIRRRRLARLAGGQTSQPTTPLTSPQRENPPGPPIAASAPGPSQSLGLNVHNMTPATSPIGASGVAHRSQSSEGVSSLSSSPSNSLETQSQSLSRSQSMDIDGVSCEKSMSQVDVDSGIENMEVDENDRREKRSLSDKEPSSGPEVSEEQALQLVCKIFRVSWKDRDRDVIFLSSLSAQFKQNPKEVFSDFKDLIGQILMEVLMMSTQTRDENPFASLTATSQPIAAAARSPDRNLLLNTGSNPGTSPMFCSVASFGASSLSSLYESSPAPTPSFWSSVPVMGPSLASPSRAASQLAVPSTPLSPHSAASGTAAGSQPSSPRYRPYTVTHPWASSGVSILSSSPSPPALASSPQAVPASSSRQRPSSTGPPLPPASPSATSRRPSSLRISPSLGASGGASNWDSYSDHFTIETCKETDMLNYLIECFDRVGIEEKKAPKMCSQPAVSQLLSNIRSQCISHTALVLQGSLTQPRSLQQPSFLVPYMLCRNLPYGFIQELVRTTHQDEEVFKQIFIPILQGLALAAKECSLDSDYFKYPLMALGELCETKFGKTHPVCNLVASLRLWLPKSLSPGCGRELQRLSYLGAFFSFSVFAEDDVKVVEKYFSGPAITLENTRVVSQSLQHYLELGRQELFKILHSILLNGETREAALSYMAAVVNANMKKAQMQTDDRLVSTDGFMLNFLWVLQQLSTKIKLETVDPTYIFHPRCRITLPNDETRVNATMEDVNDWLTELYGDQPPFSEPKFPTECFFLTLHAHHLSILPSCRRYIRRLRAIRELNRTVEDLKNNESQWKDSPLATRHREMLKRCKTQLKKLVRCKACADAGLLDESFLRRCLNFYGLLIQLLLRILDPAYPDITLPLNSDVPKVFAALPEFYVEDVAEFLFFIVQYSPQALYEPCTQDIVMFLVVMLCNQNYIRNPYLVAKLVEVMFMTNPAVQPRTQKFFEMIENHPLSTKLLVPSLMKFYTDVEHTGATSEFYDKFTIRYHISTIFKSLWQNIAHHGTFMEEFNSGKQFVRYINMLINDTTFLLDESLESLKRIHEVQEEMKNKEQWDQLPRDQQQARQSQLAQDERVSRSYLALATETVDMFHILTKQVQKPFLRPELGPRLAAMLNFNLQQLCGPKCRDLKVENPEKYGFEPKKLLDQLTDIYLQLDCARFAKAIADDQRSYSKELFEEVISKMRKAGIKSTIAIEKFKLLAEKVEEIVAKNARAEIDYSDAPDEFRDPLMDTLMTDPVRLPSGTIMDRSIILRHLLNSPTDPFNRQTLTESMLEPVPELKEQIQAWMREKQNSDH
inactive: [1] -0.019 | [2] 0.03 | [3] 0.019 | [4] 0.006 | [5] -0.003

TRMT10A (UniProt Q8TBZ6)
inactive: [1] -0.038 | [2] 0.028 | [3] 0.006 | [4] -0.033 | [5] -0.055

UCHL5 isoform 3 (UniProt Q9Y5K5)
inactive: [1] 0.021 | [2] 0.232 | [3] -0.123 | [4] 0.069 | [5] 0.167

UGDH (UniProt O60701)
inactive: [1] 0.025 | [2] 0.052 | [3] 0.103 | [4] -0.04 | [5] -0.038

WASHC5 (UniProt Q12768)
inactive: [1] 0.034 | [2] 0.042 | [3] 0.09 | [4] 0.003 | [5] -0.041

XIAP (UniProt P98170)
Chain of UniProt P98170 (P98170 whole entry, looked up): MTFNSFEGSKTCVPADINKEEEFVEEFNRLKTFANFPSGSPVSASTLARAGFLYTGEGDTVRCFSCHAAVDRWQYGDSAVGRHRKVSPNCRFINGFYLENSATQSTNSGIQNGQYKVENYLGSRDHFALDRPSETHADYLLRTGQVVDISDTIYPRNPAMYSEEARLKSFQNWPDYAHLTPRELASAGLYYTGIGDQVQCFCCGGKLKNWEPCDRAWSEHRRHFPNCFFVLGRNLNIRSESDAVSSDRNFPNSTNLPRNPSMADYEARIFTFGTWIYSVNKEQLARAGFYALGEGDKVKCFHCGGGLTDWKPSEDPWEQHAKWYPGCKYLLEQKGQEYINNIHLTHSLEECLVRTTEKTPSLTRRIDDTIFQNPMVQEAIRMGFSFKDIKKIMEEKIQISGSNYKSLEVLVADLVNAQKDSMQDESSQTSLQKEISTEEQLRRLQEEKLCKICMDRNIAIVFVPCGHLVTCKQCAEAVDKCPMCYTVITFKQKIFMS
inactive: [1] 0.05 | [2] 0.003 | [3] 0 | [4] 0.048 | [5] 0.002

WBP4 (UniProt O75554)
inactive: [1] 0.012 | [2] 0.009 | [3] -0.024 | [4] 0.014 | [5] 0.051

VPS18 (UniProt Q9P253)
Chain of UniProt Q9P253 (Q9P253 whole entry, looked up): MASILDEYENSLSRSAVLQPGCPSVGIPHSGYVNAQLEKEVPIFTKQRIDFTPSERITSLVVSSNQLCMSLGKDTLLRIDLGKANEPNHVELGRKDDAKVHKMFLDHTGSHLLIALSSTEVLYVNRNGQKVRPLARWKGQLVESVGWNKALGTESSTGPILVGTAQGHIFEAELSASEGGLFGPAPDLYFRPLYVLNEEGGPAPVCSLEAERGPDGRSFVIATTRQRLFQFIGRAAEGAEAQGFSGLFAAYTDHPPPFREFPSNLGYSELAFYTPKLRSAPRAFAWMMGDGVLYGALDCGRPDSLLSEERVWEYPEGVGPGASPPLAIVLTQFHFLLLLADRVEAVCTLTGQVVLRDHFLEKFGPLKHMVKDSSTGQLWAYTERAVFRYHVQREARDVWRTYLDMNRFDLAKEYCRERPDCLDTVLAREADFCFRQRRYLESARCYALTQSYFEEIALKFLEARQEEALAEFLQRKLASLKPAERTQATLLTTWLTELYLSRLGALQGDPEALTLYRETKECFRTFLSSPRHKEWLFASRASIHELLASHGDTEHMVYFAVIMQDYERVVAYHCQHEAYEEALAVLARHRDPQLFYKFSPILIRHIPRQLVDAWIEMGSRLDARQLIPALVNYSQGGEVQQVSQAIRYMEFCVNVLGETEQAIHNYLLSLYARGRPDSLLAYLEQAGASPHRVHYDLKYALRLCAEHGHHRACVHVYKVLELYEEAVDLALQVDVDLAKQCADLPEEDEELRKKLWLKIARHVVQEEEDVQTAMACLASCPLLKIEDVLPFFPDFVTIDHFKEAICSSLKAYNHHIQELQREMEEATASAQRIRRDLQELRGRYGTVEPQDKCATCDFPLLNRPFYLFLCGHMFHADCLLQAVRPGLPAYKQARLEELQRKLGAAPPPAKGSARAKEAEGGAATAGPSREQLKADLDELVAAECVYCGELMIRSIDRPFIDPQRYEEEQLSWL
inactive: [1] 0.014 | [2] -0.052 | [3] -0.03 | [4] -0.03 | [5] 0.004

TUT4 (UniProt Q5TAX3)
inactive: [1] -0.029 | [2] -0.181 | [3] 0.214 | [4] -0.052 | [5] 0.153

WARS2 (UniProt Q9UGM6)
inactive: [1] -0.025 | [2] -0.009 | [3] 0.104 | [4] -0.002 | [5] 0.06

VPS37A (UniProt Q8NEZ2)
inactive: [1] -0.076 | [2] 0.088 | [3] 0.126 | [4] 0.007 | [5] 0.036

WDCP (UniProt Q9H6R7)
inactive: [1] 0.013 | [2] 0 | [3] -0.015 | [4] 0.039 | [5] 0.145

U2AF2 (UniProt P26368)
inactive: [1] -0.004 | [2] 0.057 | [3] 0.045 | [4] 0.044 | [5] 0.005

VPS8 (UniProt Q8N3P4)
Chain of UniProt Q8N3P4 (Q8N3P4 whole entry, looked up): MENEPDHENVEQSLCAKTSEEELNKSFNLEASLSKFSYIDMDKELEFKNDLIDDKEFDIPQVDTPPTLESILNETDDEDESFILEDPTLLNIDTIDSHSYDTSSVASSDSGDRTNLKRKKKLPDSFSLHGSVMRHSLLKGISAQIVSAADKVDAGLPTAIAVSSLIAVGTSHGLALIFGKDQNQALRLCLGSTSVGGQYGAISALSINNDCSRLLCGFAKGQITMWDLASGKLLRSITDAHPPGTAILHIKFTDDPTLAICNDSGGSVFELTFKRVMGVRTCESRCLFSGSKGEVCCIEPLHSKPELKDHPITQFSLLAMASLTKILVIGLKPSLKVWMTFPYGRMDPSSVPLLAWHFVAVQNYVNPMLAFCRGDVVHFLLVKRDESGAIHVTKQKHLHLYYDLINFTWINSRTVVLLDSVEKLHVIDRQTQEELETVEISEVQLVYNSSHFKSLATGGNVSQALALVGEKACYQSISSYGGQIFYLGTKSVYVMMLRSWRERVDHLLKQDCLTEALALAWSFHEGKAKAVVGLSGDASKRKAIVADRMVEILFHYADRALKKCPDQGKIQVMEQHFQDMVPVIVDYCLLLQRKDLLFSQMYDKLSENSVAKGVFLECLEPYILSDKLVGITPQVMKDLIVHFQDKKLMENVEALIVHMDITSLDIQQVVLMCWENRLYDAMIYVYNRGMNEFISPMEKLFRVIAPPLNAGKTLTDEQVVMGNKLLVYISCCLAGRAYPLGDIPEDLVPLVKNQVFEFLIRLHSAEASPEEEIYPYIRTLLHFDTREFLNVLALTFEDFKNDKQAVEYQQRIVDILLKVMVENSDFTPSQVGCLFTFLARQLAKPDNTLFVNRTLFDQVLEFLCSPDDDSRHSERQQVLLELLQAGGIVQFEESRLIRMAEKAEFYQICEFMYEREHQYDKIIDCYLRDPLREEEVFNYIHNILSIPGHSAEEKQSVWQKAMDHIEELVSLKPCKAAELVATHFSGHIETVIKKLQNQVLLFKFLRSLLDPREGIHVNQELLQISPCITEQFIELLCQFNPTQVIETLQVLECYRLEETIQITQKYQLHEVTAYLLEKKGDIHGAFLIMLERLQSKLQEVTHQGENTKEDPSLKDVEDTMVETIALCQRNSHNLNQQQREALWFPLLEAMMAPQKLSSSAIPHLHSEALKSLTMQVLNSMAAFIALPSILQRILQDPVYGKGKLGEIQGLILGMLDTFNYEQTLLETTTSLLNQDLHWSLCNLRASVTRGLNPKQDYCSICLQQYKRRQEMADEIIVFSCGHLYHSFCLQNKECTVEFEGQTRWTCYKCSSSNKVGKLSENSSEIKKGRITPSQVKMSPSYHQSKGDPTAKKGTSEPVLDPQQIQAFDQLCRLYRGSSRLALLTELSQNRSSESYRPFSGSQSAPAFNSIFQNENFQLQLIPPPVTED
inactive: [1] -0.08 | [2] 0.106 | [3] 0.042 | [4] -0.034 | [5] 0.017

TRAPPC3 (UniProt O43617)
inactive: [1] -0.025 | [2] 0.03 | [3] 0.036 | [4] -0.024 | [5] 0.007

Source: the supplement of paper PMC10849652
